From PubChem BioAssay AID1578 (Sanford-Burnham Center for Chemical Genomics, 2009)
The campaign covered roughly 290,000 compounds. About 3,000 (1%) were called active. For the sample, actives were picked, then their nearest neighbours and some compounds at random. Values without a mark were called inactive. Cut-off read from the data, not from the text of the source: active = inhibition mostly above about 36% (no sharp cut-off); inactive = mostly below about 34%.

assay: inhibition of NOD1-driven NF-kB reporter – cell-based, luminescence, uHTS, primary screen (AID 1578); settings: NOD1-driven NF-kB luciferase reporter cells, at 4 µM, stronger effect = higher value;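 note: HEK-293T reporter cells stimulated with the NOD1 agonist gamma-tri-DAP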

| Compound | inhibition |
| --- | --- |
| CC#CP(=O)(OC)C(O)(CF)c1ccccc1 (centres undefined) | -41.2% |
| Cc1ccsc1C(=O)C1CCCN(Cc2sc(N(C)C)nc2Cl)C1 (centres undefined) | 60.9% (active) |
| COc1cc(C=C2C(=O)NC(=O)NC2=O)ccc1OCc1ccc([N+](=O)[O-])cc1 | -52% |
| C=C(C)Cn1c(=O)n(CC2CS2)c2ccccc21 (centres undefined) | 8.9% |
| CCCCCCn1c(=O)c(C(=O)Nc2nc(CC(=O)OCC)cs2)c(O)c2ccccc21 | 58.7% (active) |
| O=C(CSC1c2ccccc2-c2ccccc21)N/N=C/c1ccccc1O | 80.9% (active) |
| CCOC(=O)CNC(=S)N1CC2C[C@@H](C1)Cn1c2cccc1=O | 0.7% |
| CCC1(OC(=O)CN)C(=O)OCc2c1cc1n(c2=O)Cc2cc3ccccc3nc2-1 (centres undefined) | 71.2% (active) |
| C/C(=N\N1CCCCCC1)c1c(O)n(C2CCCCC2)c(=O)[nH]c1=O | -7.2% |
| COc1cc(/C=C(/C)[N+](=O)[O-])ccc1OCc1ccccc1Cl | 86.8% (active) |
| N#CC(C#N)=NNc1ccc(-n2ccc(C(F)(F)F)n2)cc1 | 36.7% (active) |
| COc1ccc(/C=C/C(=O)c2c(O)n(CCC3=CCCCC3)c(=O)[nH]c2=O)cc1OC | 14.2% |
| C=CCn1c(O)c(C(CC)=Nc2cccc(C(=O)O)c2)c(=O)[nH]c1=O | 5.1% |
| c1cncc(C2CCCCN2)c1 (centres undefined) | -6.3% |
| Cc1nn(-c2ccccc2)c2c1CC1(C(=O)N(C)C(=O)N(C)C1=O)C1CCCCN21 (centres undefined) | -10.6% |
| CCCCCn1c(=O)c(C(=O)Nc2ccccc2)c(O)c2ccccc21 | -20.5% |
| CCCCCn1c(=O)c(C(=O)NCc2ccncc2)c(O)c2ccccc21 | 21.6% |
| C=CCn1c(O)c(C(CC)=NCCc2ccccc2)c(=O)[nH]c1=O | -24.2% |
| CCOC(=O)CNC(=O)CNC(=O)C(Cc1ccc(N(CCCl)CCCl)cc1)NC(C)=O (centres undefined) | -43.1% |
| CCc1ccc(CN2CCCC(C(=O)c3sccc3C)C2)o1 (centres undefined) | -19% |

| Compound | inhibition |
| --- | --- |
| O=c1[nH]c(=S)n(Cc2ccc(F)cc2)c(O)c1C=NCCCn1ccnc1 | -9.5% |
| Cc1ccsc1C(=O)C1CCCN(Cc2cc3ccccc3o2)C1 (centres undefined) | 75.6% (active) |
| O=[N+]([O-])c1ccc(-[n+]2c(-c3ccccc3)cc(-c3ccccc3)cc2-c2ccccc2)cc1 | -8.8% |
| COc1ccc(/C=C/C(=O)c2c(O)n(CCC3=CCCCC3)c(=O)[nH]c2=O)cc1 | 79.8% (active) |
| O=P(O)(O)C#Cc1ccccc1 | -12.9% |
| CCOC(=O)c1c(-n2c(C)cc(C=C3C(=O)NC(=O)NC3=O)c2C)sc2c1CCCC2 | 1.7% |
| CC1CCCCN1Cc1c[nH]c2ccccc12 (centres undefined) | -3.8% |
| CCn1c(O)c(/C=N/NC(=O)c2ccncc2)c(=O)[nH]c1=S | 2.7% |
| CC(=O)[C@@]1(O)CC[C@H]2[C@@H]3CC=C4C[C@@H](O)CC[C@]4(C)[C@H]3CC[C@@]21C | -24.8% |
| COC(=O)c1c(C)n(Cc2ccccc2)c2ccc(O)cc12 | 19.6% |
| N#CC(C#N)=NNc1ccc(S(N)(=O)=O)cc1 | -10.8% |
| Cc1c(-c2cccc(Cl)c2)nc2ccccc2c1C(=O)N1CCC2(CC1)OCCO2 | -11.2% |
| O=C1NC(=O)N(Cc2ccccc2)C(=O)/C1=C\c1ccco1 | -5.6% |
| Cc1ccsc1C(=O)C1CCCN(Cc2cnc(N3CCCC3)s2)C1 (centres undefined) | 11.2% |
| Cc1cccc(N2CCN(CCc3ccccc3)CC2)c1C | 11.9% |
| Cc1cc(N2CCCCC2)ccc1C=C1C(=O)N(C)C(=S)N(C)C1=O | -10.1% |
| C=CCn1c(O)c(C(CC)=NCc2cc(OC)cc(OC)c2)c(=O)[nH]c1=O | 0.2% |
| CCN(CC)S(=O)(=O)c1ccc(NN=C(C#N)C#N)cc1 | 9.7% |
| O=[N+]([O-])c1ccc(N2CCNCC2)cc1N1CCCCCC1 | -7.5% |
| CCOc1nc(NC(C)C)nc(N2CC3CC(C2)c2cccc(=O)n2C3)n1 (centres undefined) | -38.6% |

| Compound | inhibition |
| --- | --- |
| CCCCCn1c(=O)c(C(=O)Nc2ccncc2)c(O)c2ccccc21 | 69.7% (active) |
| Cc1c(C=O)c2ccccc2n1Cc1ccccc1F | 5% |
| O=S(=O)(c1ccc(Cl)cc1Cl)N1CCCC1c1cccnc1 (centres undefined) | -4.1% |
| NC(=S)c1cn(C2OC(CO)C(O)C2O)c2ncnc(N)c12 (centres undefined) | 104% (active) |
| Cc1cccc(N2C(=O)NC(=O)/C(=C\C=C\c3ccco3)C2=O)c1 | -6.1% |
| CN1C(=O)/C(=C/C=C/c2ccco2)C(=O)NC1=S | -4.7% |
| CN[C@H]1C[C@H]2O[C@@](C)([C@H]1OC)n1c3ccccc3c3c4c(c5c6ccccc6n2c5c31)C(=O)NC4 | 1.7% |
| Cc1ccsc1C(=O)C1CCCN(Cc2ccc(O)cc2)C1 (centres undefined) | -32.6% |
| Cc1cnn(C2CCN(C)CC2)c1N | -8.2% |
| Cc1cc(N2CCCC2)ccc1C=C(C#N)C#N | -24.7% |
| Cc1nn(Cc2ccccc2)c(Cl)c1C(=O)OCC(=O)Nc1cccc2ccccc12 | -17.7% |
| Cc1ccc(N2CCN(CCc3ccccc3)CC2)cc1 | 10.7% |
| CC(C)n1c(=O)c(C=Nc2ccc(S(N)(=O)=O)cc2)c(O)n(Cc2ccco2)c1=O | -37.7% |
| CC(C)C(=O)c1cn(Cc2ccccc2C#N)c2ccccc12 | -11.1% |
| CCOC(=O)c1ccc(NC(=O)c2c(O)[nH]c(=O)[nH]c2=O)cc1 | -19% |
| CCCCC(CC)COCCCN=Cc1c(O)[nH]c(=S)[nH]c1=O (centres undefined) | 34.9% (active) |
| O=C(CSC1c2ccccc2-c2ccccc21)N/N=C/c1ccccc1C(=O)O | -22.4% |
| Cc1cc(C)n(-c2ccc(NN=C(C#N)C#N)cc2)n1 | 41.2% (active) |
| CN(CCCCC(=O)/C=N/O)Cc1ccccc1 (tested in a mixture with another compound) | -7.6% |
